Rows were chosen to be rich in hits. Some 1.3% of all compounds tested hit in one or more screens of this group.
C-LANA FP: inhibitors of KSHV C-LANA binding to DNA, primary screen, biochemical, fluorescence polarization, FAM-LBS DNA, MBP-C-LANA, single point; 0.078% of 340,000 active; inhibition, % at 9 µM; AID 504423, 2011;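 active = highest replicate inhibition at or above 60% at 9 µM, even if other replicates fall short; inactive = all replicates below 60% inhibition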;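 also: 0% = neutral control wells and 100% = 4 µM acridine orange control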
Keap1-Nrf2 PPI: Keap1-Nrf2 protein-protein interaction inhibitors, primary screen, biochemical, fluorescence polarization, single point; Kelch-like ECH-associated protein 1 (Homo sapiens), Q14145; Keap1 Kelch-Nrf2 peptide fluorescence polarization, 1536-well; inhibition, % at 9.4 µM; 0.15% of 340,000 active; in the data active = inhibition above about 12%;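 also: human Keap1 Kelch domain with fluorescein labeled Nrf2 9mer peptide probe; 0% = neutral control wells and 100% = peptide positive control; higher means more block of Keap1 binding to Nrf2 peptide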
Target sequence (Q14145 whole entry, looked up, the tested form may be a part): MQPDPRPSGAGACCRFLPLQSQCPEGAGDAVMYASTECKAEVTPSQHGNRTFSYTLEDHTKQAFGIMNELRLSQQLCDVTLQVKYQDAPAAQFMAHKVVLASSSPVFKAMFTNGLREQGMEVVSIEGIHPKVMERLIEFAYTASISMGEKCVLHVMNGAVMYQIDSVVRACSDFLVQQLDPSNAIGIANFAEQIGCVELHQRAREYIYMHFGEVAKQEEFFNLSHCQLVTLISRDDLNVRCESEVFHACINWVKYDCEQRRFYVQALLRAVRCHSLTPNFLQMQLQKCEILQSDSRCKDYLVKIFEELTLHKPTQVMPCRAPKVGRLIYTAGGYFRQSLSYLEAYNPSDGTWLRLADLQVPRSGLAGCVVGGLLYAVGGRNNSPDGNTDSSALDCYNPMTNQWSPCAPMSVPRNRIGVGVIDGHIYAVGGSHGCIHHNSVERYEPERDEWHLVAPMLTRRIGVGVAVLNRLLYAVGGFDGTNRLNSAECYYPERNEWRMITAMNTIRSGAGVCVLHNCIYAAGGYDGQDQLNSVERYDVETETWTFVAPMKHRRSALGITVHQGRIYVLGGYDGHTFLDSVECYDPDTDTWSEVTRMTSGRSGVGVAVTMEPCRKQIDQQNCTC
cardiac RTF act: cardiac RTF calcium sensitivity activators, primary screen, biochemical, IANBD-TnC fluorescence, EC20 calcium | Troponin I, cardiac muscle (Homo sapiens) + Troponin T, cardiac muscle (Homo sapiens) + … | IANBD-labeled TnC RTF fluorescence at EC20 calcium; 0% EC20 calcium, 100% full calcium | activation, % at 7.2 µM | 0.24% of 340,000 active;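 active = activation above the mean over all tested compounds plus 3 SD, cut at about 30% in these data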;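 also: rise in fluorescence read as greater calcium sensitivity of cardiac thin filaments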
Cardiac RTF inh: cardiac RTF calcium sensitivity inhibitors, primary screen, biochemical, IANBD-TnC fluorescence, EC70 calcium. Troponin I, cardiac muscle (Homo sapiens) + Troponin T, cardiac muscle (Homo sapiens) + …. IANBD-labeled cardiac RTF, Ca2+ fluorescence. inhibition, % at 7.15 µM. 0.12% of 340,000 active. AID 493244, 2011;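 active = inhibition above the mean inhibition of all tested compounds plus 3 SD, cut at about 17% in these data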;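 also: assay run at fixed EC70 calcium of 1.6 mM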
CRFBP-R2 block: antagonists of CRF-BP/CRF-R2 complex, primary screen, cell-based, HEK293, calcium dye fluorescence, uHTS. CRF-induced calcium fluorescence. 0.59% of 350,000 active. inhibition, % at 11.8 µM;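 active = inhibition of the ligand-induced calcium signal above about 50% at the single tested concentration, limit read from the data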
CRFBP-R2 agonist: agonists of CRF-BP/CRF-R2 complex, primary screen, cell-based, HEK293, calcium dye fluorescence, uHTS; calcium dye fluorescence (FLIPR); percent of saturating CRF peptide response; activation, % at 13.2 µM; 0.46% of 350,000 active; AID 588473, 2011;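 active = activation of at least 50%, plus an integration ratio under a set limit after plate pattern correction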;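 also: plate controls were neutral control wells without compound for no effect and CRF at EC100 for full effect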
Numbers without * were called inactive; . = no result given.

SMILES | C-LANA FP | Keap1-Nrf2 PPI | cardiac RTF act | Cardiac RTF inh | CRFBP-R2 block | CRFBP-R2 agonist
CCOC(=O)C1C(=O)CC(C)(O)C(C(=O)OCC)C1c1ccc(F)cc1 (centres undefined) | 2 | -5 | 1 | -2 | 27 | -2
Cc1cc(C)c2c(n1)sc1c(O)cc(=O)[nH]c12 | 0 | -4 | 0 | -14 | 23 | 3
CCOP(=O)(OCC)C(Nc1cccc([N+](=O)[O-])c1)c1ccccc1 (centres undefined) | 0 | 1 | -1 | 3 | 84* | 0
Cc1ccc(S(=O)(=O)c2cc3c(=O)n4ccccc4nc3n(Cc3ccco3)c2=N)cc1C | . | . | . | . | 7 | 79*
COc1ccc(-c2nn(-c3ccccc3)cc2/C=C(\C#N)S(=O)(=O)c2ccccc2)cc1OC | 1 | 0 | -2 | 4 | 66* | 12
Cc1ccc(S(=O)(=O)n2cnc3cc([N+](=O)[O-])ccc32)cc1C | 1 | 4 | 2 | 1 | 21 | -2
CCN1/C(=C/c2ccc3cc(C)ccc3[n+]2CC)Sc2ccc3sccc3c21 | -2 | 1 | 36* | -88 | -34 | 43
COC(=O)C1=C(C(=O)OC)[C@@H]2Nc3ccccc3[C@@]23C[C@@H](C(=O)OC)N(C(C)=O)C3=N1 | -1 | 5 | -1 | -14 | 9 | 0
CCOc1ccc(-c2cc(N3C(=O)Nc4ccccc4N3O)n[nH]2)cc1 | -2 | 5 | -2 | -12 | 6 | -1
CCOc1cc(/C=N\NC(=O)C2C(=O)NCC2c2ccccc2)ccc1OC (centres undefined) | 2 | -1 | -7 | 2 | -74 | 56*
NC(=S)N/N=C/c1ccccc1OC(=O)/C=C/c1ccccc1 | -2 | 1 | -4 | 3 | 124* | -1
Cc1ccc(CSc2ncnc3onc(C)c23)cc1 | 44 | -4 | 3 | -1 | 33 | 1
CCOc1ccc(NC(=S)NC(=O)/C=C/c2ccco2)cc1 | 2 | -3 | 3 | -4 | -23 | -1
O=C(NCc1ccccc1Cl)C1CCN(S(=O)(=O)c2ccc(N3CCCC3=O)cc2)CC1 | -1 | -3 | 5 | -6 | -1 | 4
C=CCn1c(SCC(=O)N(CCOC)c2c(N)n(CCCC)c(=O)[nH]c2=O)nnc1-c1ccc(Cl)cc1 | 0 | -3 | -1 | -4 | -1 | 1
COc1ccc(-n2c(C)cc(/C=C3/SC(=S)N(C)C3=O)c2C)cc1 | -1 | -8 | 3 | -2 | -47 | 58*
O=C(Cc1ccc(Cl)cc1)Nc1ccc(SC(F)F)cc1 | -1 | -3 | 0 | 0 | -34 | -1
CCOc1ccc(CCNC(=O)COC(=O)c2[nH]c(C)c(C(C)=O)c2C)cc1OCC | . | . | . | . | -10 | 0
Cc1ccccc1C(=O)NCC(=O)OC1CCCCC1=O (centres undefined) | 1 | 1 | -2 | -11 | 68* | 5
CCOC(=O)c1ccc(Cl)c(NC(=O)c2ccc(-c3ccccc3)cc2)c1 | 0 | -1 | 5 | 6 | 9 | -1
COc1ccc(N=Cc2cc3c(cc2O)OC(N)=C(C#N)C3c2ccccc2)cc1 (centres undefined) | 4 | -2 | 71* | -44 | -14 | 19
COc1ccc(NC(=O)CNC(=O)C23CC4CC(CC(C4)C2)C3)c(OC)c1 | 3 | 2 | 0 | -12 | 2 | 1
Cc1cc(C(=O)N/N=C\c2cc(C(C)(C)C)ccc2O)n[nH]1 | 0 | -4 | -6 | 0 | -7 | -2
CN(C)S(=O)(=O)c1ccc(Cl)c(NC(=O)CNC2(C)CCS(=O)(=O)C2)c1 (centres undefined) | 3 | -2 | 1 | 1 | 113* | -1
CCOc1ccc(CN(C)C(C)C(=O)NCc2ccccc2)cc1 (centres undefined) | 0 | -1 | 6 | -12 | 1 | -1
SMILES | C-LANA FP | Keap1-Nrf2 PPI | cardiac RTF act | Cardiac RTF inh | CRFBP-R2 block | CRFBP-R2 agonist
Clc1ccccc1C1=CC(c2ccco2)n2ncnc2N1 (centres undefined) | 13 | 2 | 19 | -26 | -8 | 31
COc1ccc(-c2csc(NC(=O)c3ccccc3NS(=O)(=O)c3ccc(F)c(F)c3)n2)cc1 | -1 | -2 | -1 | -8 | 84* | 43
Nc1ccc(/C=C/C(=O)c2cccs2)cc1 | -3 | -12 | 8 | -15 | -73 | 103*
Cc1nnsc1C(=O)N/N=C/c1ccccc1 | 1 | 0 | 1 | -9 | -10 | 0
Cc1noc(C)c1NC(=O)Nc1ccc2c(c1)C(=O)N([C@H](C)CO)C[C@H](C)[C@@H](CN(C)S(=O)(=O)c1ccc(F)cc1)O2 | 1 | -3 | 9 | -5 | 70* | 2
CN(C)c1ccc(/C=C2\N=C(c3ccc(Cl)c([N+](=O)[O-])c3)NC2=O)cc1 | 0 | -7 | 0 | -6 | -106 | 62*
COc1ccc(NC(=O)CN2CCC3(O)CCCCC3C2c2cc(OC)ccc2OC)cc1 (centres undefined) | 0 | 2 | -1 | -4 | 51* | -1
CCOc1ccccc1Nc1ccnc2cc(Cl)ccc12 | -1 | -6 | -4 | -5 | 59* | -16
CC(=O)Nc1cccc(OC(=O)c2ccoc2C)c1 | 0 | 0 | 6 | -4 | -58 | 115*
CNC(=S)N1CCc2cc(OC)c(OC)cc2C1COc1ccc(OC)cc1 (centres undefined) | 1 | -2 | 5 | -4 | 1 | -4
O=C(NCc1ccccc1Br)c1cccc2c1C(=O)c1ccc(-c3ccc(OC(F)(F)F)cc3)cc1S2(=O)=O | 2 | 2 | -3 | -3 | -2 | 3
O=C(NCCSCc1ccccc1)c1ccc(C2SCC(=O)N2Cc2ccccc2)cc1 (centres undefined) | -1 | -2 | -3 | -2 | 18 | 0
CC(C)C(NS(=O)(=O)c1ccc2c(c1)oc(=O)n2C)C(=O)N1CCN(C2CCCCC2)CC1 (centres undefined) | 2 | -8 | 5 | -4 | 58* | 1
C=CCn1c(Oc2ccccc2)nc2c1c(=O)n(C)c(=O)n2C | 0 | -6 | 3 | -11 | -167 | 106*
CCOc1c(OC(C)=O)ccc(/C=C/c2ccc3cccc(OC(C)=O)c3n2)c1[N+](=O)[O-] | 0 | -1 | 0 | -4 | 1 | -1
COc1ccc(C(CC(=O)O)c2ccc3c(c2)OCO3)cc1 (centres undefined) | 0 | -1 | -2 | 1 | 94* | 1
